Sampled rows, rich in hits. Any-hit rate of the full collection: about 4.3%.
D3 ag = agonists of human D3 dopamine receptor | P35462 | D3R DiscoveRx beta-arrestin cells, luminescence, 90 min | max activation, % | 410,000 tested, 0.58% active | AID 652048; in the data active means max activation above about 30%; further: 0% is about no effect
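Agonist mode: compounds and dopamine controls were applied to plated cells for 90 min at 37 degrees C after an overnight attachment at 1500 cells/well. Luminescent read-out followed 30 - 60 minutes at room temperature with DiscoveRx detection reagent.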
D3 antag = D3 dopamine receptor (human) antagonism; max response, negative = inhibition, %; 360,000 tested, 2.5% active; P35462; D3R cells, DiscoveRx beta-arrestin luminescence, antagonist mode; hits give low values; in the data active means max response below about -50%; inconclusive means no clear call, values can overlap the other calls; further: on the % scale 0 is the no-effect control and ±100 the full control effect
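Cells expressing the human receptor were seeded at 1500 cells/well, incubated overnight at 37 degrees C in 5% CO2, then exposed to library compounds with dopamine controls for 90 minutes at 37 degrees C before luminescent detection.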
GLP-1R agonist = GLP-1 receptor (human) agonism. Potency, µM (titrated, usually from 45.6 µM), inactives show at the highest dose activation, hits mostly activators. 380,000 tested, 0.007% active. HEK293 GLP-1R CRE-luciferase, luminescence, 4-6 h; cells express a hypersensitive GLP-1R form; further: potency means the concentration at half of the fitted maximal effect; % of control where 0% means no effect
Target sequence (P43220 whole entry, looked up): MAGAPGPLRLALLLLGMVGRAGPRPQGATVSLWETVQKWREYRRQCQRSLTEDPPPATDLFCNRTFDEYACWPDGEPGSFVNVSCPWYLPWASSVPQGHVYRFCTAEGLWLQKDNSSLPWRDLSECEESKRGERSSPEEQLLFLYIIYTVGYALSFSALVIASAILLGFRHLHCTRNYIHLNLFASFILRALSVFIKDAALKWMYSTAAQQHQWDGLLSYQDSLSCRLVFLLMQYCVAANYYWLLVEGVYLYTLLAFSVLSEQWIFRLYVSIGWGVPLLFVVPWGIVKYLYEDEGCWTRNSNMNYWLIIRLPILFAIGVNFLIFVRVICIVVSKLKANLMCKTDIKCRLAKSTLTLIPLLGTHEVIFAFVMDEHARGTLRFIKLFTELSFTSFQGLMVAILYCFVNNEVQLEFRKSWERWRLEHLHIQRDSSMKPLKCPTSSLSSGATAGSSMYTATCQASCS
GLP1R inv ag = acts as inverse agonist at human GLP-1 receptor | HEK293 GLP-1R CRE-luciferase, luminescence, 24 h; GLP-1R form is constitutively active | Potency, µM (doses to about 38.3 µM), for inactives: top-dose activity change, negative = inhibition, most hits filed as inhibitors | AID 624417 | 410,000 tested, 1.6% active | P43220; further: potency means the concentration at half of the fitted maximal effect; on the % scale 0 is the no-effect control and ±100 the full control effect; nearly all actives have a fitted effect of over 55% in size
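Inverse agonism was detected as reduced cAMP-driven luciferase luminescence after 24 h compound treatment. The cells were HEK293 clones expressing constitutively active human GLP-1R with the reporter. Reporter-only and GPR119 cell lines served as counterscreen controls.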
* hit, by the source's call; ? = inconclusive; · = no result shown; [ ] = another dose, or the depositor's remark. Unless noted, the call rests on the fitted dose curve; in most records, active means well fitted curve in the direction sought with a large enough effect; inconclusive means small, poorly fitted or top-dose-only effect, or another doubt; inactive means no such curve, though single readings can be large; an effect the other way counts as inactive or inconclusive.

SMILES	D3 ag	D3 antag	GLP-1R agonist	GLP1R inv ag
O=C1C2CCCN2C(=O)N1CCCN1CCN(c2cccc(Cl)c2)CC1 (centres undefined)	-13	-50*	-1%	-27%
O=C(Cc1ccccc1)N1CCC(c2nc(-c3ccc(F)cc3)no2)CC1	31*	28	-11%	-12%
COCCNC(=O)CN1C(=O)c2cccnc2Sc2ccccc21	1	·	·	8%
O=C(NCCCN1CCCC1)c1ccc2c(c1)N(Cc1ccccc1)CCS2	-22	?	3%	?
CCCNc1ccc(S(=O)(=O)N(CC)CC)cn1	18	14	4%	4%
COc1cc2ccccc2cc1C(=O)N/N=C/c1ccc2c(c1)OCO2	-3	-15	11%	6.3µM*
CC(OC(=O)C1CCCC1)C(=O)Nc1ccc(S(N)(=O)=O)cc1 (centres undefined)	-3	40	5%	7%
C/C(=N/Nc1ccc([N+](=O)[O-])cc1)c1c[nH]c2ccccc12	-7	1	6%	2.5µM*
O=C(c1ccc(Br)cc1)N1CCN(Cc2ccccc2)CC1	-4	?	0%	-12%
CCN(CC)CCCC(C)Nc1nccc2c(Cl)cccc12 (centres undefined)	-18	-27	-5%	4.5µM*
Cc1c(Cl)cccc1NC(=O)CCN1C(=O)c2ccccc2Sc2ncccc21	-15	·	·	-29%
CCN1CCCC1CNC(=O)c1cc2c(OC)c(OC)c(OC)cc2[nH]1 (centres undefined)	-44	-61*	0%	-17%
CCN(CC)C(=O)CSc1nsc(SCC(=O)N(CC)CC)c1C#N	-3	-55*	-7%	-4%
O=C(CSc1nc2c([nH]c3ccccc32)c(=O)n1-c1ccccc1)NCC1CCCO1 (centres undefined)	-23	-84*	1%	20%
CCc1ccc(NC(=O)C(CC)n2c(=O)c(-c3ccccc3NC(C)=O)nc3ccccc32)cc1 (centres undefined)	-14	·	·	11µM*
Cc1nc(NCCc2ccc(S(N)(=O)=O)cc2)c2c3c(sc2n1)CCC3	35*	41	11%	1%
O=C(Cc1c[nH]c2ccccc12)N1CCN(S(=O)(=O)c2ccc(F)cc2)CC1	2	13	1%	-15%
COCCNc1c2c(c(C#N)c3nc4ccccc4n13)CCCC2	5	7	3%	-8%[7.66 µM]
Cc1ccc(S(=O)(=O)N2CCCCC2C(=O)Nc2ccc(N(C)C)cc2)cc1 (centres undefined)	0	-4	11%	7.1µM*
CC12CC(c3ccccc3O1)N(C(=O)c1ccco1)C(=S)N2c1ccc(F)cc1 (centres undefined)	-2	-19	-7%	10µM*
C/C=C(\C)CN1CCN(c2ccc(C)cc2)CC1	-16	-79*	-9%	17%
O=C1NC(CCc2ccccc2)C(=O)N1Cc1ccc(Br)cc1 (centres undefined)	0	-71*	4%	?
CCCC[C@@H]1CNC(=S)N1CCc1cccc2ccccc12	0	-5	20%	3.5µM*
COc1ccc(CNC(=O)Nc2ccc3c(c2)N(C)C(=O)c2ccccc2S3)cc1	0	·	·	?
COc1ccc(CNC(=O)C(=O)NCC(c2ccco2)S(=O)(=O)c2cccs2)cc1 (centres undefined)	7	·	·	-6%
SMILES	D3 ag	D3 antag	GLP-1R agonist	GLP1R inv ag
COc1ccc([C@H]2CC(=O)C=C(c3ccc(CNC(=O)OC(C)(C)C)cc3)C2)cc1	49*	89	4%	?
Cc1cc(NS(=O)(=O)c2ccc3nc(-c4ccccc4)[nH]c3c2)ccc1Br	-11	·	-7%	?
Cc1ccc(C2/C(=C(\O)c3c(C)nc4c(C)cccn34)C(=O)C(=O)N2CCN(C)C)o1 (centres undefined)	2	0	4%	14%
COc1cccc(NC(=O)C(Cc2ccccc2)n2cccc2)c1 (centres undefined)	9	11	5%	11µM*
O=C(Nc1ccc(F)cc1)c1ccccc1Oc1ccc(C(F)(F)F)cc1[N+](=O)[O-]	-1	-18	-12%	10µM*
CCn1c(SCc2ccccc2F)nc(=O)c2c(C(=O)OC)cc(C3CC3)nc21	1	·	·	-23%
Cc1ccc(NC(=O)c2cc(S(=O)(=O)NC3CCCCC3)ccc2F)cc1Cl	-14	·	·	7.9µM*
C[C@H]1CN([C@@H](C)CO)C(=O)c2cccc(NC(=O)Nc3ccc(C(F)(F)F)cc3)c2O[C@@H]1CN(C)C(=O)Nc1ccc(F)cc1	-12	2	-10%	11µM*
O=C(Cn1cnc2c(OCc3ccccc3)ncnc21)NCc1ccccc1	-7	-9	3%	?
COc1ccc(F)cc1C(=O)C1CCCN(Cc2cccn2-c2cccnc2)C1 (centres undefined)	-21	-96*	14%	?
CCN(CC)CCNC(=O)c1cc([N+](=O)[O-])c(N(C)C)cc1OC	-22	-93*	-1%	9%
Cc1ccc(N(C)S(=O)(=O)c2nnc(NC(=O)C3CCCCC3)s2)cc1	4	·	·	10%
C/C(=N\NC(=O)COc1ccccc1-c1ccccc1)c1ccccn1	-22	-58*	11%	?
O=C(c1ccc([N+](=O)[O-])cc1[N+](=O)[O-])N1CCc2ccccc21	-13	-51*	6%	7%
CCCCCCCCCCCCCCCCCCOCC(COP(=O)([O-])OCC[N+](C)(C)C)OC (centres undefined)	5	·	·	·
COc1ccc(NC(=O)CSc2oc(-c3cccs3)nc2S(=O)(=O)c2ccc(C)cc2)c(OC)c1	8	·	·	-15%
O=S(=O)(c1ccccc1Cl)N1CCC(Cc2ccccc2)CC1	-4	?	6%	7.9µM*
CN(CC(=O)NCc1ccco1)CC(=O)Nc1c(Cl)cccc1Cl	-13	-6	-9%	11%
CN(CC(=O)Nc1cc(S(=O)(=O)N2CCCCCC2)ccc1Cl)Cc1ccc2c(c1)OCO2	-22	-54*	8%	?
COc1ccc(NC(=O)CN(C)C(=O)/C=C/c2cn(-c3ccccc3)nc2-c2ccc(F)cc2)cc1	-23	-4	7%	?
O=C(CN1C(=O)COc2ccccc21)NCCN1CCCC1	-9	-13	8%	-9%
NCCCC[C@H](NC(=O)[C@@H]1CCCN1C(=O)[C@@H]1CSSC[C@H](N)C(=O)N[C@@H](Cc2ccc(O)cc2)C(=O)N[C@@H](Cc2ccccc2)C(=O)N[C@@H](CCC(N)=O)C(=O)N[C@@H](CC(N)=O)C(=O)N1)C(=O)NCC(N)=O	-18	·	·	·
O=C(Nc1cccc(Cl)c1)c1ccc2c(c1)CCN2S(=O)(=O)c1ccccc1	0	·	·	2.5µM*
CCOc1ccc(NC(=O)CN2C(C(=O)OC)=C(c3ccccc3)c3cc(Cl)ccc3S2(=O)=O)cc1	5	·	-1%	13%
O=c1c2cc(F)ccc2[nH]c(=S)n1CCCN1CCOCC1	-40	-26	5%	0%
c1ccc(N2CCN(CC3CCCCC3)CC2)cc1	8	-75*	-1%	20%
O=C(O)CC(CC(=O)Nc1ccc(-n2ccc(C(F)(F)F)n2)cc1)c1ccccc1 (centres undefined)	10	16	1%	-6%
